This is a sample that favours compounds with a hit; in the whole collection about 21% have one here.
IL-1B inflam inh – blocks inflammasome-driven IL-1 beta release; activity change, % at 57.5 µM; THP-1 LPS/ATP IL-1B secretion, AlphaLISA, 16 h; stronger effect = lower value; actives 4.7% (n = 360,000); in the data active means activity change below about -50%; inconclusive means mostly about -30% to -49%
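Secreted IL-1B measured by AlphaLISA bead assay after 16 h compound exposure of THP-1 cells; compounds (final up to 57.5 uM) added 1 h before LPS (250 ng/mL) and ATP (1.25 mM) stimulation; lower signal means less secretion.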
DT40 TDP1 CPT – growth inhibition of DT40 Tdp1-/-;hTDP1 cells with camptothecin (screen for TDP1 inhibitors). Potency, µM (series often up to 46.2 µM), for inactives: at the top dose activity change, negative = growth inhibition, most hits filed as inhibitors. actives 12% (n = 420,000). chicken DT40 Tdp1-/-;hTDP1 cells + 20 nM CPT, ATP luminescence, 48 h. AID 686979; further: potency means the concentration at half of the fitted maximal effect; nearly all actives have a fitted effect of over 55% in size
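Cell growth measured by CellTiter-Glo luminescence after a minimum 48 h, 37 C compound exposure with 20 nM CPT in Tdp1-knockout DT40 cells stably expressing hTDP1, seeded 400/well; qHTS titration format.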
DT40 TDP1 no CPT – qHTS for Inhibitors of human tyrosyl-DNA phosphodiesterase 1 (TDP1): qHTS in cells in absence of CPT | DT40 Tdp1-/- hTDP1 cells, no CPT, ATP luminescence, 48 h | Potency, µM (series often up to 46.2 µM), inactives show at the highest dose activity change, negative = growth inhibition, hits mostly inhibitors | actives 15% (n = 420,000); further: potency means the concentration at half of the fitted maximal effect; nearly all actives have a fitted effect of over 55% in size
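DT40 Tdp1-/-;hTDP1 cells, no CPT (DMSO vehicle only), 400 cells/well; compounds pin-transferred; ≥48 hr, 37 °C; CellTiter-Glo 30 min RT dark, luminescence read.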
RORgamma inh – ROR gamma (mouse) transcription inhibition; P51450; Drosophila S2 Gal4-RORgamma UAS-luciferase reporter, 20 h; Potency, µM (doses to about 53.6 µM), for the others: at the top dose activity change, negative = inhibition, most hits filed as inhibitors; actives 5.4% (n = 310,000); AID 2551; further: potency means the concentration at half of the fitted maximal effect; nearly all actives have a fitted effect of over 60% in size
Target sequence (P51450 whole entry, looked up, the tested form may be a part): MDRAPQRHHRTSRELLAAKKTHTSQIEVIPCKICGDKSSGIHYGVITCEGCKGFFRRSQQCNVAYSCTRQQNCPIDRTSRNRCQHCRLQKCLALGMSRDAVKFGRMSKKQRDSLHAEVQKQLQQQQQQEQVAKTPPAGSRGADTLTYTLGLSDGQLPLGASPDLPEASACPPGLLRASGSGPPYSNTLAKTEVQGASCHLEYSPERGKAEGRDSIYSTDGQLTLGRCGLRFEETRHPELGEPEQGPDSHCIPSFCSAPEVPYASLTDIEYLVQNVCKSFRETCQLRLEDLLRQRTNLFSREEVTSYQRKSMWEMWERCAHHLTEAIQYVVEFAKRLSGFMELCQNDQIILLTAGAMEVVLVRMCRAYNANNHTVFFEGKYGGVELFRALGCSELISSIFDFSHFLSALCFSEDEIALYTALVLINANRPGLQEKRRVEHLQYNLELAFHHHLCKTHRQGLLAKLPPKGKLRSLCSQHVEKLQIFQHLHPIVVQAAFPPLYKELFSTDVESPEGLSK
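In this cell-based reporter format, copper sulfate (700 uM final) drives Gal4–ROR gamma fusion expression from a metallothionein promoter in Drosophila Schneider cells; compounds preincubated 1 hr, reporter read after 20 hr at ambient temperature.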
ELG1 repair inh – inhibitors of ELG1-dependent DNA repair in HEK293T cells; HEK293T ELG1-luciferase reporter, luminescence, 16 h; DNA damage induced by 5-fluorouridine; Potency, µM (titrated, usually from 46.1 µM), for the others: at the top dose activity change, negative = inhibition, most hits filed as inhibitors; actives 2.3% (n = 330,000); AID 504467; further: potency means the concentration at half of the fitted maximal effect; nearly all actives have a fitted effect of over 55% in size
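Luminescence from the luciferase reporter, measured 30 min after ONE-Glo reagent at room temperature, was the read-out. Beforehand, 2,000 cells per well were exposed for 16 hr at 37 °C to 5-fluorouridine together with compound or vehicle.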
Gal4-VP16 FLuc – Gal4-VP16 reporter inhibition counter-screen; Drosophila S2 Gal4-VP16 UAS-luciferase, luminescence, 20 h; Potency, µM (doses to about 53.6 µM), without a hit: top-dose activity, negative = inhibition, actives largely listed as inhibitors; actives 3.5% (n = 310,000); AID 2546;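 further: Gal4-VP16 expression switched on by copper sulfate through the metallothionein promoter; potency means the concentration at half of the fitted maximal effect; nearly all actives have a fitted effect of over 50% in size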
The depositor's hits bear a star; ? = inconclusive; . = no result shown. Unless noted, the call rests on the fitted dose curve; in most records, active means well fitted curve in the direction sought with a large enough effect; inconclusive means small, poorly fitted or top-dose-only effect, or another doubt; inactive means no such curve, though single readings can be large; an effect the other way counts as inactive or inconclusive. On the % scale 0 is the no-effect control and ±100 the full control effect.

SMILES | IL-1B inflam inh | DT40 TDP1 CPT | DT40 TDP1 no CPT | RORgamma inh | ELG1 repair inh | Gal4-VP16 FLuc
CC(C)N(C(=O)[C@H]1C[C@H](CC(=O)NCCCn2ccnc2)C(=O)N2CCc3c([nH]c4ccc(Cl)cc34)[C@]12C)C(C)C | ? | ? | 18µM* | . | 4% | .
O=C(Cc1ccc(-n2cccc2)cc1)NCc1cccs1 | 34 | 0.82µM* | 1µM* | 1% | 4% | 2%
Cc1cccc(-c2nc3c4ccccc4nc(NCc4ccccc4Cl)n3n2)c1 | . | 1% | -15% | . | . | .
O=C(Nc1cccc(-c2nc3ccccc3s2)c1)c1ccc2c(c1)OCO2 | 15 | ? | ? | 16% | -12% | 8%
Cc1oc(-c2ccc(Cl)cc2)nc1CS(=O)CC(=O)NCCN1CCCCCC1 (stereo unspecified) | -25 | -25% | ? | 19% | 18% | 0%
C/C(=N\NC(=O)c1cccc(S(=O)(=O)Nc2cccc(Cl)c2)c1)c1cccs1 | -5 | ? | ? | 5µM* | -8% | 4µM*
Cc1onc(-c2ccccc2)c1C(=O)OCC(=O)N(CC(C)C)c1c(N)n(Cc2ccccc2)c(=O)[nH]c1=O | -3 | 3% | -7% | . | ? | .
CCCC1=[N+](CC(C)=O)CCn2c(C)ccc21 | -1 | 3.3µM* | 2.3µM* | -22% | 0% | -1%
CCn1cc(C(=O)NCc2ccc(C)cc2)c(=O)c2cc(S(=O)(=O)N(C)C)ccc21 | ? | ? | ? | -17% | 21µM* | 0%
O=C(Nc1ccccc1Cl)OCC#CCOC(=O)Nc1ccccc1Cl | 7 | -23% | 0% | . | . | .
NC(=O)c1oc2ccccc2c1NC(=O)c1ccc(F)cc1 | 3 | -7% | -15% | 41% | -9% | 4%
OCCCNc1ncnc2[nH]ncc12 | 11 | 5% | 1% | . | . | .
CCC1Oc2ccc(C)cc2N(CC(=O)N2CCN(c3ccc(F)cc3)CC2)C1=O (stereo unspecified) | -25 | 21µM* | 18µM* | 14% | -7% | 0%
COc1ccc(N2CCN(C(=O)C3CCN(S(=O)(=O)N4CCOCC4)CC3)CC2)cc1 | 13 | ? | 13µM* | 31% | -17% | -12%
CS(=O)(=O)N1CCc2cc(S(=O)(=O)NCCNS(=O)(=O)c3ccc4c(c3)CCN4S(C)(=O)=O)ccc21 | 27 | 1% | 7% | 2% | -8% | -4%
CC(=O)c1ccc(NC(=O)C2CCC(CNS(=O)(=O)c3cccc4nsnc34)CC2)cc1 (stereo unspecified) | . | 2% | -9% | . | . | .
Cc1ccc(C(O)(CNCc2ccccc2)c2ccccc2)cc1 (stereo unspecified) | ? | ? | ? | 14% | -9% | -7%
CC1(C(=O)NS(=O)(=O)c2ccccc2Cl)CCN1C(=O)C1CCCCC1 (stereo unspecified) | 13 | 2% | -11% | . | . | .
Cn1nc(-c2ccc(F)cc2)nc2c(=O)n(C)c(=O)nc1-2 | . | 0.45µM* | 0.63µM* | . | . | .
O=C(Nc1ccc(F)cc1F)c1cc(-c2ccccc2O)no1 | . | -27% | -20% | . | . | .
NS(=O)(=O)c1cc2c(cc1Cl)N[C@@H]([C@@H]1C[C@@H]3C=C[C@H]1C3)NS2(=O)=O | . | 5% | -3% | 29% | . | -2%
COC(=O)N1C2(C=CC1(C)C(=O)NCc1ccc(N(C)C)cc1)CCCCC2 (stereo unspecified) | . | . | . | -4% | . | -3%
CC(=NO)c1ccc2c(c1)C(=NO)c1ccccc1-2 | -9 | 16µM* | 21µM* | . | . | .
CC1CCCC(C)N1C(=O)c1ccc(CS(=O)(=O)c2ccccc2)cc1 (stereo unspecified) | 24 | ? | 15µM* | 45% | 11% | ?

From PubChem
